Experimental data as given in PubChem BioAssay (EPA / NIEHS).
Several values for one entry are separate records, joined by “and”; a condition that tells them apart may be missing. Identical values can stand only once. Inconclusive results are not listed. The source holds several records for some structures; these can differ, active in one and inactive in another. Activity calls are given as the source filed them. How the source made its calls: active means hit-call score of the fitted dose curve at least 0.9, where 1 is the maximum; inconclusive means response in the unintended direction; inactive means score below 0.9.

What was measured:
[1] = ATG_XTT_Cytotoxicity: Cytotoxicity Assessment in the Attagene TRANS-FACTORIAL HepG2 Assay (AID 2283584);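 on AC50: cells exposed to compound for 24 h before reading; active means loss of viability signal versus DMSO baseline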
In short: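 HepG2 human liver cells, transiently transfected with multiple GAL4-UAS reporter units, were dosed and read at 24 h by XTT as cell number. Loss of signal was fitted relative to DMSO negative control baseline.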

[2] = TOX21_p53_BLA_p2_viability: Viability Assessment in the Tox21 HCT-116 p53 Agonism Beta-lactamase Assay, Phase 2 (AID 2283591);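 further: compound exposure lasted 16 h at 37 °C; actives lower the ATP signal meaning cytotoxicity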
In short: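 Cytotoxicity readout: CellTiter-Glo ATP luminescence, 30 min at room temperature, after the beta-lactamase read. Cells were HCT116 exposed 16 h at 37C to compounds pin-transferred at 217-fold dilution from DMSO stocks.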

[3] = TOX21_p53_BLA_p3_viability: Viability Assessment in the Tox21 HCT-116 p53 Agonism Beta-lactamase Assay, Phase 3 (AID 2283593);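 further: cells exposed to compound for 16 h before reading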
In short: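 Cellular ATP was quantified by CellTiter-Glo luminescence, read after 30 min at room temperature. Beforehand, HCT116 cells (4000/well) received compound 5 h post-seeding, 217-fold diluted from DMSO, then incubated 16 h at 37C.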

[4] = biological target: Cellular tumor antigen p53 (Homo sapiens) (UniProt P04637); assay: TOX21_p53_BLA_p2_ratio: Tox21 HCT-116 p53 Agonism Beta-lactamase Assay, Ratio, Phase 2 (AID 2283592)
Sequence of Cellular tumor antigen p53 (Homo sapiens) (P04637 whole entry, looked up): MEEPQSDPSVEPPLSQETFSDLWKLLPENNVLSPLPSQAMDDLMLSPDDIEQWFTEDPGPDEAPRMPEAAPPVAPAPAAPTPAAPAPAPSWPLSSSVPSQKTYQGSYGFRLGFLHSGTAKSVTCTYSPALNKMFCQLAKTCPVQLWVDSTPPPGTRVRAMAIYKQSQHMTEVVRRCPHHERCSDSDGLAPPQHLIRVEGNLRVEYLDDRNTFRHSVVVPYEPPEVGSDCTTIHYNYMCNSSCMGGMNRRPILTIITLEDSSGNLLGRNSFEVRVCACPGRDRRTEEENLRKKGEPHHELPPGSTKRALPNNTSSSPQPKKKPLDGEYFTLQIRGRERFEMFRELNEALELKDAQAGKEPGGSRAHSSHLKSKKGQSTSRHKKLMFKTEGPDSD
In short: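 Ratio endpoint: beta-lactamase cleavage of CCF4-AM, blue (460 nm) over green (530 nm). HCT116 reporter line; 16 h treatment, 37C; substrate 2 h RT.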

## COc1ccc(OC)c(N=Nc2c(O)ccc3ccccc23)c1
[1]
  outcome: inactive

## C=C(C)C1CC=C(C)C(=O)C1 (stereo not drawn)
[1]
  outcome: inactive

## C[C@H](CCC(=O)NCC(=O)O)[C@H]1CC[C@H]2[C@@H]3[C@H](O)C[C@@H]4C[C@H](O)CC[C@]4(C)[C@H]3C[C@H](O)[C@]12C
[1]
  outcome: inactive
[2]
  outcome: inactive

## C=Cc1ccc(C(C)(C)C)cc1
[1]
  outcome: inactive

## CN(C)c1ccncc1
[1]
  outcome: inactive

## C=C1CC[C@H](O)C/C1=C/C=C1\CCC[C@]2(C)[C@@H]([C@H](C)/C=C/[C@H](C)C(C)C)CC[C@@H]12
[1]
  outcome: inactive
[2]
  AC50: 71.1 µM (active)
  outcome: inactive
[3]
  AC50: 61.1 µM (active) and 45.8 µM (active) and 42.2 µM (active)

## O=C1NC2NC(=O)NC2N1 (stereo not drawn)
[1]
  outcome: inactive
[2]
  outcome: inactive

## C=COCCOCCOC=C
[1]
  outcome: inactive
[2]
  outcome: inactive

## C=CCOC(=O)CCCCCC
[1]
  outcome: inactive
[2]
  outcome: inactive

## CCCCCCCCCC(=O)OC
[1]
  outcome: inactive

## OCc1cccc(Oc2ccccc2)c1
[1]
  outcome: inactive
[2]
  outcome: inactive
[4]
  outcome: inactive

## O=C(Nc1ccc2c(O)c(N=Nc3ccc(N=Nc4ccc(S(=O)(=O)O)cc4)cc3)c(S(=O)(=O)O)cc2c1)c1ccccc1
[1]
  outcome: inactive
[2]
  outcome: inactive

## CC(C)=CCCC(C)CC(=O)O (stereo not drawn)
[1]
  outcome: inactive

## O=C(O)CNc1ccccc1
[1]
  outcome: inactive
[2]
  outcome: inactive

## O=C(O)c1cccnc1C(=O)O
[1]
  outcome: inactive

## CCN(CCN)c1cccc(C)c1
[1]
  outcome: inactive
[2]
  outcome: inactive

## CC=CC=CCOC(=O)C(C)C
[1]
  outcome: inactive
[2]
  outcome: inactive

## CCCCCCCCSCCO
[1]
  outcome: inactive
[2]
  outcome: inactive

## CCCCCCCCCCCCCC(=O)OCC(O)CO (stereo not drawn)
[1]
  outcome: inactive
[2]
  outcome: inactive
[4]
  outcome: inactive

## C=C(C)[C@H]1CC=C(C)C(=O)C1
[1]
  outcome: inactive

## C1CCOC1
[1]
  outcome: inactive
[2]
  outcome: inactive

## O=CN1CCOCC1
[1]
  outcome: inactive
[2]
  outcome: inactive

## COc1cc([C@@H]2c3cc4c(cc3[C@@H](O[C@@H]3O[C@@H]5CO[C@@H](C)O[C@H]5[C@H](O)[C@H]3O)[C@H]3COC(=O)[C@H]23)OCO4)cc(OC)c1O
[1]
  outcome: inactive
[2]
  outcome: inactive

## COC(=O)c1ccc([N+](=O)[O-])cc1
[1]
  outcome: inactive

## CN(C)CCOc1ccc(/C(=C(/CCCl)c2ccccc2)c2ccccc2)cc1
[1]
  AC50: 24.6 µM (active)
[2]
  AC50: 58.1 µM (active)
  outcome: inactive
[4]
  AC50: 74.9 µM (active)
  outcome: inactive
[3]
  AC50: 66.3 µM (active)
  outcome: inactive

## CCN(CCC#N)c1ccc(N=Nc2ccc([N+](=O)[O-])cc2)cc1
[1]
  outcome: inactive

## O=c1c(O)c(-c2ccc(O)cc2)oc2cc(O)cc(O)c12
[1]
  outcome: inactive
[2]
  outcome: inactive

## Clc1ccc(C(c2ccccc2Cl)C(Cl)Cl)cc1 (stereo not drawn)
[1]
  AC50: 148 µM (active)
  outcome: inactive
[2]
  AC50: 46.1 µM (active) and 30.1 µM (active)
[3]
  AC50: 67.7 µM (active) and 31.2 µM (active)

## ClC(c1ccccc1)(c1ccccc1)c1ccccc1
[1]
  outcome: inactive
